Source: PubChem BioAssay (Broad Institute)
These entries were drawn from the full list.
aSyn UTR act: Activators via SNCA 5'UTR binding, MLPCN; alpha-synuclein 5'UTR reporter, activators screen; activity score, % (tested at 7.5 µM), hits read low; 300,000 compounds, 7.1% hits; in the data active means activity score below about -60%
The depositor's hits bear a star.

SMILES | aSyn UTR act
O=c1c(-c2ccc(O)cc2)coc2cc(OC3OC(CO)C(O)C(O)C3O)ccc12 (stereo not given) | -82*
Nc1nonc1-n1nnc(C(=O)N/N=C/c2ccc(OCc3cccc(Cl)c3)cc2)c1CN1CCCCC1 | -136*
Cc1cc(NC(=O)c2oc3ccccc3c2C)ccc1-n1cnnn1 | -124*
Cc1ccc(NC(=O)CCCc2ccccc2)nc1 | -100*
Cc1ccc(/C=N/NC(=O)c2ccoc2C)s1 | -120*
CC(=O)c1ccc(NC(=O)c2cccs2)cc1 | -88*
CC(=O)Nc1ccc(NC(=O)COc2ccc(Cl)cc2Cl)cc1 | -117*
CCCCCCCCCn1c2c(c(=N)c3c1CCC3)CCCC2 | 90
Cc1cccc(-c2cc3nc(C)cc(C)n3n2)c1 | -235*
CC(C)(C)c1ccc(C(=O)N/N=C/c2cccc(Cl)c2)cc1 | -89*
Cc1ccc2cc3cc(C(=O)NC4CC4)oc3nc2c1 | -134*
O=C(O)c1ccc(N/N=C/C=C/c2ccccc2)cc1 | -125*
CCOCC(=O)Nc1c(C(=O)Nc2ccc(OC)cc2OC)oc2ccccc12 | -82*
Cc1ccc(C(=O)N/N=C/c2ccc([N+](=O)[O-])s2)cc1 | 108
Cc1ccc(NC(=O)c2cc(-c3cccc(O)c3)on2)cc1C | -115*
Cc1ccc(-c2onc3ccc(Cl)cc23)cc1 | -63*
CCCc1ccc2oc(C(=O)NCCCN3CCOCC3)c(C)c2c1 | -96*
Cc1ccccc1C(=O)O/N=C(\N)c1cccc([N+](=O)[O-])c1 | -275*
CC(C)c1ccc(/C=N/NC(=O)c2cccc(Cl)c2)cc1 | -238*
Cc1ccc(C(=O)c2coc3c2C(=O)C(=O)c2ccccc2-3)cc1 | -90*
O=C(/C=C/c1cccc(Cl)c1)NCCc1ccccc1 | -67*
COc1ccc(-c2c(C)c3ccc(OCC(C)=O)cc3oc2=O)cc1 | -142*
O=C(CCC(=O)c1cccs1)c1cccs1 | -69*
CC(=O)c1ccc(Nc2ccc(-c3ccccc3F)nn2)cc1 | -172*
Cn1c(NC(=O)CCC2CCCCC2)cc(=O)n(C)c1=O | -63*
SMILES | aSyn UTR act
CCCCNC(=S)Nc1ccc(SC(F)F)cc1 | -164*
CSc1cccc(NC(=O)/C=C/c2ccccc2)c1 | -226*
N/C(=N\OC(=O)c1cccs1)c1cccc(Br)c1 | -128*
COc1cccc(NC(=O)c2ccnc(N3CCC(C(=O)NCc4ccccc4OC)CC3)c2)c1 | -95*
Cc1oc(=O)c(NC(=O)c2cccc(Cl)c2)cc1C(=O)c1ccccc1 | -237*
COc1ccc(/C=C/C(=O)c2ccc3c(c2)OCO3)c(OC)c1 | -85*
C/C(=N/NC(=O)c1cc2ccccc2cc1O)c1ccco1 | -64*
CCn1ccnc1CN(C)C(=O)c1cc(COc2ccccc2SC)on1 | -101*
COc1ccccc1-n1cnc2cc(NCc3ccco3)ccc21 | 53
Cn1cc(C(=O)N/N=C/c2c(O)ccc3ccccc23)ccc1=O | 96
O=C(N/N=C/c1sc(N2CCOCC2)nc1-c1ccccc1)c1cccc(S(=O)(=O)N2CCCC2)c1 | 99
COc1ccc2cc(C(=O)C3CCCN(C(=O)CCc4cnn(C)c4)C3)ccc2c1 (stereo not given) | -82*
Fc1ccc(Nc2nc(-c3ccncc3)cs2)cc1 | -114*
Cc1ccccc1-n1c(C)cc(/C=C(\C#N)C(=O)NCC2CCCO2)c1C (stereo not given) | -94*
Cc1ccc2[nH]c3c(NCCCN4CCCC4=O)ncnc3c2c1 | -77*
Cc1nnn(-c2nonc2N)c1C(=O)N/N=C/c1ccccc1O | 68
COc1ccc(CCNC(=O)C2CC(c3ccc([N+](=O)[O-])cc3)=NO2)cc1 (stereo not given) | -69*
COc1ccc(OC)c2sc(N3CCCCC3)nc12 | -62*
O=c1[nH]c(-c2ccccn2)nc2sc(-c3ccccc3)cc12 | -91*
COc1ccc(C/C(C)=N/NC(=S)Nc2ccccc2)cc1 | -124*
Cc1ccc(NC(=O)c2ccc3nc[nH]c3c2)cc1C | -170*
CCOC(=O)c1oc2ccc(/C=N/O)c(Cl)c2c1C | -140*
Cc1c(/C=C/C(=O)c2ccccc2)cnn1C | -123*
COc1ccc2cc(C(=O)/C=C/c3cc(OC)c(OC)c(OC)c3)ccc2c1 | -62*
COc1ccc(-c2nc(SC)n(S(=O)(=O)c3ccccc3)n2)cc1 | -120*
SMILES | aSyn UTR act
O=C(Nc1ccc2ccccc2c1)c1ccc(NS(=O)(=O)c2ccc(Br)s2)cc1 | -102*
CC(C)c1nnc(NC(=O)c2sc3ccccc3c2Cl)s1 | -110*
Cc1ccc(-c2csc(N=C(N)N)n2)c(C)c1 | -94*
Cc1c(C(=O)Nc2cc(F)cc(F)c2)cnn1-c1ccccc1 | -187*
Clc1ccccc1CSc1cc2c(nn1)-c1ccccc1CC2 | -132*
COc1c(OC)c(O)c2c(=O)cc(-c3c(O)cccc3O)oc2c1OC | -64*
Fc1ccc(CSc2nnc(-c3cccnc3)o2)cc1 | -65*
COc1cccc(OCc2cc(C(=O)NCc3ccc4c(c3)OCO4)no2)c1 | -71*
Clc1ccc(-c2nc(-c3ccncc3)no2)c(Cl)c1 | -104*
CCOCC(=O)Nc1nc2ccc(C)cc2s1 | -85*
CC(=O)Nc1ncc(N=Nc2cccc(C(F)(F)F)c2)s1 | -79*
CS(=O)(=O)Nc1cccc(C2=NN(S(C)(=O)=O)C(c3ccc4c(c3)OCO4)C2)c1 (stereo not given) | -86*
Cc1[nH]n(-c2ccc(Cl)cc2)c(=O)c1N=Nc1cccnc1 | -93*
CN(C)c1ccc(N=Cc2nc(-c3ccccc3)oc2O)cc1 | -95*
Cc1ccc(NC(=O)NCc2ccc3c(c2)OCO3)cc1C | -79*
Cc1cc(C)nc(N/N=C/c2sccc2C)n1 | -82*
O=C(NCCc1ccccc1)C(=O)NCC1CCCO1 (stereo not given) | -64*
Nc1ccc(-n2cc(-c3ccccc3)[nH]c2=S)cc1 | -86*
O=C(NCC1CCCO1)C(=O)c1c[nH]c2ccccc12 (stereo not given) | -73*
CCc1nonc1NC(=O)c1oc2ccc(C)cc2c1C | -112*
CCOC(=O)c1ccc(-c2cccc(C(F)(F)F)c2)nc1C | -122*
CCOc1ccc(Nc2nc3ccccc3n2C)cc1 | -163*
O=C(Nc1ccc(F)cc1)Nc1ccccc1F | -180*
Nc1cc(N)nc(SCC(=O)N2CCc3ccccc32)n1 | -87*
COc1ccc(OCc2ccc(C(=O)O)cc2)cc1 | -111*
SMILES | aSyn UTR act
CC1=NN(c2ccc(C)c(C)c2)C(=O)/C1=C\C=C\c1ccc([N+](=O)[O-])o1 | 78
Oc1csc(Cc2nc(-c3ccc(Br)cc3)cs2)n1 | -291*
Cc1ccccc1-n1c(C)cc(/C=N/Nc2ccc([N+](=O)[O-])cn2)c1C | -76*
O=C(Nc1ccc(SC(F)F)cc1)c1ccc2nccnc2c1 | -218*
Cc1cc(/C=C2/SC(=O)N(CC(=O)N3CCOCC3)C2=O)c(C)n1-c1ccccc1F | -143*
CCOc1ccc2nc(N3CCOCC3)nc(C)c2c1 | -178*
Cc1ccc(S(=O)(=O)N2CCCCC2CCNC(=O)C(=O)NCCc2ccco2)cc1 (stereo not given) | -102*
Fc1ccc(/C=N/Nc2ncnc3nc[nH]c23)cc1F | -74*
COc1ccc(Nc2sc(C(=O)Nc3cccc(Cl)c3)c(N)c2C(=O)Nc2ccccc2OC)cc1 | -67*
COc1ccc2c(C)nc(Nc3nc(C)c(C)c(=O)[nH]3)nc2c1 | 103
COc1ccc(Cc2nc3ccc(C(=O)N4CCOCC4)cc3o2)cc1 | -125*
COC(=O)CCC(=O)NC(=S)Nc1sc(C)c(C)c1C(N)=O | 90
CCCOc1ccc(C(=O)Nc2ccc3c(c2)OCO3)cc1 | -95*
COc1ccc(OCc2cc(C(=O)O)c(C)o2)cc1 | -93*
